Assay results as given in PubChem BioAssay (EPA / NIEHS).
Results filed as inconclusive are left out. The source made the active and inactive calls. Rule for the calls: active = hit-call score of the fitted dose curve at least 0.9, where 1 is the maximum; inconclusive = response in the unintended direction; inactive = score below 0.9.

The molecules below were run against human Matrix Metalloproteinase-9 (MMP9), MMP9 (gene 4318) (UniProt P14780) (assay: NVS_ENZ_hMMP9: NovaScreen (NVS) Enzymatic Assay for human Matrix Metalloproteinase-9 (MMP9) (AID 2283190);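 note: cell-free recombinant MMP9 protease activity read by fluorescent substrate signal; active means inhibition seen as loss of fluorescence signal versus DMSO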).
Sequence of human Matrix Metalloproteinase-9 (MMP9), MMP9 (gene 4318) (P14780 whole entry, looked up): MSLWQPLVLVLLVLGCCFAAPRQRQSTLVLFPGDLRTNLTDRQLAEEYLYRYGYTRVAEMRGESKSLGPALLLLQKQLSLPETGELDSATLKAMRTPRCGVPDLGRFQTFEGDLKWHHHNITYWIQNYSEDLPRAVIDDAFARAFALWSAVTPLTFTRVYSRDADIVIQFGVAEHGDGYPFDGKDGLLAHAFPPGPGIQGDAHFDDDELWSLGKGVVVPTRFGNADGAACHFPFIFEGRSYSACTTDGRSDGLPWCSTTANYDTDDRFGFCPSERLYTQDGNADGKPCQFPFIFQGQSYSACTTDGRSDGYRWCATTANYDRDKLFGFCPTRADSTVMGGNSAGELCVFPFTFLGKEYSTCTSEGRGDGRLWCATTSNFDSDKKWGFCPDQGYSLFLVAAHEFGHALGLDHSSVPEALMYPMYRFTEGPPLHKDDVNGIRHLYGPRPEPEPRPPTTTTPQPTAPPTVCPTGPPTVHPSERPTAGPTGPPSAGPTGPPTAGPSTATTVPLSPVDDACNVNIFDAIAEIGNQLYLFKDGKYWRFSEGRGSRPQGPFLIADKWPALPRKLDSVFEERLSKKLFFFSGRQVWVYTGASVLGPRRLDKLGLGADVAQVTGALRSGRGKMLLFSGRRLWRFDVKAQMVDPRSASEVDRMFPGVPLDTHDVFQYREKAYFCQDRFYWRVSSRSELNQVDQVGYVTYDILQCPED
Summary of the method: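 Cell-free recombinant MMP9 enzyme activity measured by fluorescence intensity 1 h after dosing. Primary screen in duplicate at 25 uM, actives followed in concentration series; loss of signal relative to DMSO.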
For C=CCCCCCCCCC=O, the AC50 was 5.07 µM (active). With CCCCOC(=O)CCC(C)=O the AC50 was 6.97 µM (active). With CCCCC(C=O)CC (stereo not drawn) the AC50 was 5.82 µM (active). For O=C(Oc1ccccc1)c1ccccc1C(=O)Oc1ccccc1, the AC50 was 9.17 µM (active). With CCCCCCCC(=O)OCC(COC(=O)CCCCCCC)OC(=O)CCCCCCC the AC50 was 4.96 µM (active). In the case of CCOC(=O)C1=NOC(c2ccccc2)(c2ccccc2)C1, the AC50 is reported as 2.32 µM (active). With C=C(C)OC(C)=O the AC50 was 9.44 µM (active). OCCCc1ccccc1 was tested, and the outcome was “inactive”. For CCCCCCOC(=O)CCCCC(=O)OCCCCCC, the AC50 was 7.16 µM (active). With CC(C)(CO)COC(=O)C(C)(C)CO the AC50 was 9.37 µM (active). In the case of CC=C(C)C=CC=C(C)C, the AC50 is reported as 4.96 µM (active). In the case of Cc1c(O)cccc1O, the AC50 is reported as 25.5 µM (active). In the case of CCCCOCCOCCOC(C)=O, the AC50 is reported as 1.23 µM (active). CCCCCCCO was tested, and the AC50 was 0.197 µM (active). In the case of COc1ccc(C(=O)/C(Br)=C\C(=O)O)cc1, the AC50 is reported as 4.96 µM (active). CC(C)c1cccc(C(C)C)c1N was tested, and the AC50 was 6.9 µM (active). CO[Si](CCCS)(OC)OC was tested, and the AC50 was 12.4 µM (active). For CC(C)C(=O)OCCOc1ccccc1, the AC50 was 7.19 µM (active). In the case of CCCSSCCC, the AC50 is reported as 6.62 µM (active). In the case of CC(C)CCCCCOC(=O)CS, the AC50 is reported as 5.63 µM (active). With Cc1ccc(S(=O)(=O)N=C=O)cc1 the AC50 was 7.22 µM (active). For CCc1occc(=O)c1O, the AC50 was 6.98 µM (active). CCC(C)(O)CCCC(C)C (stereo not drawn) was tested, and the AC50 was 0.972 µM (active).

These molecules were tested against human Phosphodiesterase 10 (PDE10), PDE10A (gene 10846) (UniProt Q9Y233) (assay: NVS_ENZ_hPDE10: NovaScreen (NVS) Enzymatic Assay for human Phosphodiesterase 10 (PDE10) (AID 2283195)).
Sequence of human Phosphodiesterase 10 (PDE10), PDE10A (gene 10846) (Q9Y233 whole entry, looked up): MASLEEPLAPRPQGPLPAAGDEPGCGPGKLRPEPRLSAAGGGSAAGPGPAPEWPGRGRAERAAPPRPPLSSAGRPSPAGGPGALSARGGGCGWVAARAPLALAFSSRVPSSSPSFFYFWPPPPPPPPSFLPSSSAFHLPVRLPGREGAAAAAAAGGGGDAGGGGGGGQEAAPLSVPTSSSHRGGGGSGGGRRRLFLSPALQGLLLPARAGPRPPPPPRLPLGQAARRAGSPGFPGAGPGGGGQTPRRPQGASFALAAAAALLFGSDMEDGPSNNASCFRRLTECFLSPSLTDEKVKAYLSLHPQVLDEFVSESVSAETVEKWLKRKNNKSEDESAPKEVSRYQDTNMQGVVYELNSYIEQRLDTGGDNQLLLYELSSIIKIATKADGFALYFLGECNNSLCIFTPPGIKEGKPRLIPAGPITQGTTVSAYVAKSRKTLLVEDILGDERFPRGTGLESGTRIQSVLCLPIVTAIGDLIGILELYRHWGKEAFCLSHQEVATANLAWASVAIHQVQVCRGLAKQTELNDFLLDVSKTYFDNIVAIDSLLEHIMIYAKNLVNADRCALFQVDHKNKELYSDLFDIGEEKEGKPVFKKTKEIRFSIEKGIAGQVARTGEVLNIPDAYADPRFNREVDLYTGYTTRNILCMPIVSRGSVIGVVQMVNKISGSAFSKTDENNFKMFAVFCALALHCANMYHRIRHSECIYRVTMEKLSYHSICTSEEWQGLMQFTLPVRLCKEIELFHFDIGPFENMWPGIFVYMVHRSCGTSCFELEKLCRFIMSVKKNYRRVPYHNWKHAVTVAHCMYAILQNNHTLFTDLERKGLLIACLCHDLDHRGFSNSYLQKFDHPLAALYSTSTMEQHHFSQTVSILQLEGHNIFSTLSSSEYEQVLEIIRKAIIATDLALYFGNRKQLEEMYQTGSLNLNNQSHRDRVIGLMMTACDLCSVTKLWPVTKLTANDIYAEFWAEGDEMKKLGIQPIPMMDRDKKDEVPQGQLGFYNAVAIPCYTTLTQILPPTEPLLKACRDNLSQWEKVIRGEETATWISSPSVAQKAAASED
Summary of the method: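 Recombinant human PDE10 with fluorescent substrate, 1 h, product separated by electrophoretic mobility shift. Loss of enzyme activity fitted against DMSO; initial screen 25 uM in duplicate, actives run to 50 uM maximum.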
For CC=C(C)C=CC=C(C)C, the outcome was “inactive”. With CCCCOCCOCCOC(C)=O the outcome was “inactive”. In the case of CCCSSCCC, the outcome is reported as “inactive”.

These molecules were tested against human Phosphoinositide 3-kinase alpha (PI3Ka), PIK3CA (gene 5290) (UniProt P42336) (assay: NVS_ENZ_hPI3Ka: NovaScreen (NVS) Enzymatic Assay for human Phosphoinositide 3-kinase alpha (PI3Ka) (AID 2283196)).
Sequence of human Phosphoinositide 3-kinase alpha (PI3Ka), PIK3CA (gene 5290) (P42336 whole entry, looked up): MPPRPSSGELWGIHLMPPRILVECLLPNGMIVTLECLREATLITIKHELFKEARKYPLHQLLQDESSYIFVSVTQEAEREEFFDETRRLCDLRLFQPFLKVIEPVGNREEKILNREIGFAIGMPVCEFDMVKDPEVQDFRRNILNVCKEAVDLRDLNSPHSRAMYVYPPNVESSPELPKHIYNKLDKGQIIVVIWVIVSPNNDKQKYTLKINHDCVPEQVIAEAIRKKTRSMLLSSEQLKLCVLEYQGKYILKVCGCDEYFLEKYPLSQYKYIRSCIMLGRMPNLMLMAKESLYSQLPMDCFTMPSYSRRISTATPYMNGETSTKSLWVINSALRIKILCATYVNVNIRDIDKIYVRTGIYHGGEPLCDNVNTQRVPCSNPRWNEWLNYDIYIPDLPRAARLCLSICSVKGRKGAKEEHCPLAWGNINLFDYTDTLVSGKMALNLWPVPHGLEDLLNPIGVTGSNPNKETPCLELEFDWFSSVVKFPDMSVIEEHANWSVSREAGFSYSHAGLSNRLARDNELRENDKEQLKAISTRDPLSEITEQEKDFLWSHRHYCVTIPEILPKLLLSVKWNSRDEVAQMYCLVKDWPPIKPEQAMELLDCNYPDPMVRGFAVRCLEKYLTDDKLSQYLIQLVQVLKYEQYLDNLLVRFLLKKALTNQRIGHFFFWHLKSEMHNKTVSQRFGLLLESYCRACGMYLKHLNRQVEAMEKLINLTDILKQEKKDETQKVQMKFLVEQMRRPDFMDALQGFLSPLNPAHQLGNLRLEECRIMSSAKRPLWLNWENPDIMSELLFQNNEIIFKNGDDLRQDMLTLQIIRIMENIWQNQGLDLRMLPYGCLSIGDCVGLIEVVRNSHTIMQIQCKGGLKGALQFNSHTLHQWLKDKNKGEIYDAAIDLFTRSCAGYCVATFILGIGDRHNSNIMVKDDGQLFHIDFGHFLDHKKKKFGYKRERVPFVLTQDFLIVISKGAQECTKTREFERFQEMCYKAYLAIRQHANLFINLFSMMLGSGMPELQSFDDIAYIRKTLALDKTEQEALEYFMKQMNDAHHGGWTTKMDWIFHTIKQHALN
Summary of the method: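 Recombinant human PI3Kα with fluorescent substrate, 1 h, product separated by electrophoretic mobility shift; 25 uM duplicate screen, hits (e.g., 30% inhibition) retested singly up to 50 uM; loss of signal vs DMSO.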
For CC=C(C)C=CC=C(C)C, the AC50 was 0.976 µM (active). In the case of CCCCOCCOCCOC(C)=O, the outcome is reported as “inactive”. For CO[Si](CCCS)(OC)OC, the AC50 was 39 µM (active).

These molecules were tested against sheep Cyclooxygenase-1 (Cox1), PTGS1 (gene 443551) (UniProt P05979) (assay: NVS_ENZ_oCOX1: NovaScreen (NVS) Enzymatic Assay for sheep Cyclooxygenase-1 (Cox1) (AID 2283239);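 note: actives reduce cyclooxygenase activity so potencies are for inhibitors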).
Sequence of sheep Cyclooxygenase-1 (Cox1), PTGS1 (gene 443551) (P05979 whole entry, looked up): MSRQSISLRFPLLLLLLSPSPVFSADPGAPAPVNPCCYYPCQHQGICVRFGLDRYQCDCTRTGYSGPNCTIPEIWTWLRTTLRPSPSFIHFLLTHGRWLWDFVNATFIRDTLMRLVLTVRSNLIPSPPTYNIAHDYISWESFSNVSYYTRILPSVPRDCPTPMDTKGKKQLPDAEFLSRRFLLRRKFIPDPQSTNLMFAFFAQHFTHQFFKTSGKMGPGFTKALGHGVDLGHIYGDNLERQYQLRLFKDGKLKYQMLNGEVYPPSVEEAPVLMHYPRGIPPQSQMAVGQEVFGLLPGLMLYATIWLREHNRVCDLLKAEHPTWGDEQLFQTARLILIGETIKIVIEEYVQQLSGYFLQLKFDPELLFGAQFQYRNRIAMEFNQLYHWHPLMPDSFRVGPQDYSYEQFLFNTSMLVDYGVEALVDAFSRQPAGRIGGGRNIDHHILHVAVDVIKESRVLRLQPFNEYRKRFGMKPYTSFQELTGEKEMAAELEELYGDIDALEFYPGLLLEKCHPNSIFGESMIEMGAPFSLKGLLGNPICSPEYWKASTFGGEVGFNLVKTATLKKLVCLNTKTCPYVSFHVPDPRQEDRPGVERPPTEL
Summary of the method: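 Colorimetric enzyme readout using sheep seminal-vesicle cyclooxygenase-1, measured 0.66 h post-dosing. Single-concentration duplicates at 25 uM first, then concentration series for actives, with DMSO as baseline and plate controls.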
For C=CCCCCCCCCC=O, the outcome was “inactive”. Cc1c(O)cccc1O was tested, and the AC50 was 5.06 µM (active). For COc1ccc(C(=O)/C(Br)=C\C(=O)O)cc1, the AC50 was 25 µM (active). In the case of CCc1occc(=O)c1O, the AC50 is reported as 0.243 µM (active).
